Sampled rows, rich in hits. Any-hit rate of the full collection: about 2.9%.
dFosB act = activators of delta FosB homodimer, primary screen, biochemical, fluorescence polarization, TAMRA-CDK5 oligo, single point; Protein FosB (Mus musculus), P13346; purified delta FosB; percent of positive-control signal above neutral wells; activation, % at 25 µM; 340,000 tested, 0.99% active;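 active = mean activation above about 17%, with every replicate also reaching it, limit read from the data, passing the limit was not always enough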
DNA FID counter = compounds displacing fluorescent DNA intercalator, primary screen, artefact control for HCV NS3 helicase inhibitor project, biochemical, FID fluorescence. DNA fluorescent intercalator displacement. inhibition, % at 7.9 µM. 290,000 tested, 0.17% active. AID 1845, 2009; in the data active = inhibition above about 37%;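 also: higher means more ethidium bromide displaced from hairpin DNA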
MEKK3 PB1 HTS = modulators of MEKK3-MEK5 PB1 binding, primary screen, biochemical, wildtype MEKK3, multiplex bead flow cytometry, Alexa488-MEK5; AID 1529, 2009; 290,000 tested, 1.4% active; binding response (% of control), % at 10 µM; bead-based flow cytometry, Alexa488-MEK5 binding to MEKK3; actives lie on both sides; 0 = blocked by unlabeled MEK5, 100 = vehicle;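 active = binding response more than 3 SD above or below the average of its plate-row segment, actives on both sides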;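 also: Alexa488 bead fluorescence after subtracting the streptavidin-only scavenger bead signal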
Target sequence (Q99759 whole entry, looked up): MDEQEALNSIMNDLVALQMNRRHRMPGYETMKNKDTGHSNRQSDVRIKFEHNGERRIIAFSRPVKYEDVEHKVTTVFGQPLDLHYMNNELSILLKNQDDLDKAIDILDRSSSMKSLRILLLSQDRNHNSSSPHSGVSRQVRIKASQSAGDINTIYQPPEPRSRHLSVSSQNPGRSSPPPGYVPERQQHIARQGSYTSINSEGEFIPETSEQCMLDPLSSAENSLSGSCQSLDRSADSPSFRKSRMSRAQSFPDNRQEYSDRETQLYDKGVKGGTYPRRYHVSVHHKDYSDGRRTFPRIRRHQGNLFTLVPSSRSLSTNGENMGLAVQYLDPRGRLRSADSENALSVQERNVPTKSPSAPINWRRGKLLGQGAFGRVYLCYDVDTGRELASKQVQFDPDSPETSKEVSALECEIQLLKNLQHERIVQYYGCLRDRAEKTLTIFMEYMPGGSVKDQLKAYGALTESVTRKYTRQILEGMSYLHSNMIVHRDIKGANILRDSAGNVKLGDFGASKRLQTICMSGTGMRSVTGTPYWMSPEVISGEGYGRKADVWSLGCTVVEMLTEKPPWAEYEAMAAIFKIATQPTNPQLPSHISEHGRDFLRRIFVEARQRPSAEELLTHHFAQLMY
MEKK2mut PB1 HTS = MEK5 binding signal on mutant MEKK2 PB1, primary screen, biochemical, multiplex bead flow cytometry, Alexa488-MEK5; 290,000 tested, 0.35% active; Alexa488-MEK5 binding to MEKK2 mutant; percent response, % at 10 µM; in the data active = percent response above about 24%, passing the limit was not always enough
MEKK2wt PB1 HTS = modulators of MEK5 binding to wildtype MEKK2, primary screen, biochemical, multiplex bead flow cytometry, Alexa488-MEK5. Mitogen-activated protein kinase kinase kinase 2 (Homo sapiens), Q9Y2U5. Alexa488-MEK5 binding to MEKK2 WT; actives lie on both sides. binding response (% of control), % at 10 µM. 290,000 tested, 1.1% active; in the data active = binding response below about 67% or above about 130%
MEKK2wt confirm = modulators of MEK5 binding to wildtype MEKK2, confirmation, biochemical, single concentration, multiplex bead flow cytometry. shares compounds with MEKK3 PB1 HTS. Alexa488-MEK5 binding to MEKK2 WT; actives lie on both sides. binding response (% of control), % at 10 µM. 5,900 tested, 2.4% active; in the data active = binding response below about 16% or above about 210%; inactive = in between
MEKK2mut confirm = mutant MEKK2 PB1-MEK5 binding signal retest – biochemical, single concentration, multiplex bead flow cytometry, confirmation; shares compounds with MEKK3 PB1 HTS; Alexa488-MEK5 binding to MEKK2 mutant; percent response, % at 10 µM; 5,900 tested, 2% active; AID 1893, 2009; in the data active = percent response mostly above about 71%, no sharp cut-off; inactive = mostly below about 38%;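 also: higher means compound restores mutant binding toward wildtype level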
MEKK3-MEK5 inh = MEKK3 wild-type PB1 binding to MEK5, inhibitors, confirmation, biochemical, bead multiplex flow cytometry, single concentration, wildtype; shares compounds with MEKK3 PB1 HTS; 5,900 tested, 1.8% active; Alexa488-MEK5 binding to MEKK3; stronger effect = lower value; binding response (% of control), % at 10 µM; AID 1894, 2009;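 active = binding response below 72% of control, or above a set upper limit, though filed actives all read lower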
Numbers stand for hits; – = inactive; · = no result shown; [ ] = dose if it differs, or a comment.

SMILES	dFosB act	DNA FID counter	MEKK3 PB1 HTS	MEKK2mut PB1 HTS	MEKK2wt PB1 HTS	MEKK2wt confirm	MEKK2mut confirm	MEKK3-MEK5 inh
COc1ccc(C2N(c3cc(C)on3)C(=O)C3CCCN32)cc1OC (stereo unspecified)	–	–	–	–	–	·	·	·
C/C=C/c1ccc(OCC(=O)N2CCc3cc(OC)c(OC)cc3C2)c(OC)c1	–	–	–	–	–	·	·	·
CC(=O)OC1OCCOC1NC(=S)NCc1ccco1 (stereo unspecified)	–	–	1.0[inhibitor]	–	·	–	–	–
CCCCCCCCCCCCN1C/C(=C\C(=O)OCC)c2cc(C(F)(F)F)ccc2S1(=O)=O	–	–	–	51	67	–	–	–
COc1cccc(NC(=O)C2CCN(S(=O)(=O)c3ccc4c(c3)N(C(C)=O)CCO4)CC2)c1	–	–	–	–	–	·	·	·
CC(C)NC(=O)N(C)C[C@H]1Oc2c(NS(=O)(=O)c3ccccc3)cccc2C(=O)N([C@H](C)CO)C[C@@H]1C	–	·	·	·	·	·	·	·
CCN1CCN(C(=S)Nc2ccc(Cl)c(Cl)c2)CC1	–	–	64.0[inhibitor]	–	62.0[inhibitor]	–	–	–
O=C(CSc1cccc(C(F)(F)F)c1)NC(=O)c1ccccc1	–	–	146.0	–	–	–	–	–
Cc1ccc(-c2nc(N)sc2CC(=O)OCC(=O)N2C(C)CCCC2C)cc1 (stereo unspecified)	–	–	140.0	–	–	–	–	–
O/C(=C\Sc1nnc(Cc2ccccc2)o1)c1ccc(Br)cc1	–	–	–	–	–	·	·	·
CN(C)CCCN(C(=O)c1ccc([N+](=O)[O-])s1)c1nc2cc3c(cc2s1)OCCO3	–	–	–	–	–	·	·	·
Cc1cc(NC(=O)CCSc2ccccc2)ccc1Br	–	–	133	–	–	–	–	–
Cc1ccc(CCN2C(=O)CCC2(C)C(=O)NC2CCCC2)cc1 (stereo unspecified)	–	–	–	–	–	·	·	·
O=C(NNC1=C(C(=O)C(F)(F)F)CCC1)c1ccc(Br)cc1	–	–	125.0	25.0	–	–	–	–
Cc1ccc(C(=O)NN2C(=O)C3C4c5ccccc5C(c5ccccc54)C3C2=O)cc1 (stereo unspecified)	–	–	129	–	–	–	–	–
COc1cc(NC(=S)NCc2ccc(S(N)(=O)=O)cc2)c(OC)cc1Cl	–	–	59.0[inhibitor]	–	–	–	–	–
Cc1cc(C)n(-c2ccc(C(=O)NC3CCCCC3)cc2)n1	–	–	–	–	–	·	·	·
O=C(NCc1ccco1)/C(=C/c1ccc(Cl)cc1)NC(=O)c1ccco1	–	–	–	–	–	·	·	·
CCOCc1c(C(=O)OCC(=O)Nc2ccc(C)c(S(=O)(=O)N(C)C)c2)oc2ccccc12	–	–	135.0	–	–	–	–	–
CCOC(=O)c1cnc(-c2ccc(C(F)(F)F)cn2)[nH]c1=O	·	–	–	–	–	·	·	·
O=C(Nc1ccccc1)Nc1cccc(C(F)(F)F)c1	–	–	–	–	–	·	·	·
Cc1cc(S(=O)(=O)Nc2cc(C)c(O)c(C)c2)c(C)s1	–	–	–	–	–	·	·	·
Cc1ccc(NS(=O)(=O)c2cc([N+](=O)[O-])ccc2NNC(=S)Nc2cccc(Cl)c2)c(C)c1	–	–	136	–	–	–	–	–
COc1ccc(Nc2ccnc3ccccc23)cc1	–	–	–	–	–	·	·	·
COc1ccc(NC(=O)CSc2nc3ccsc3c(=O)n2CCC(=O)O)c(OC)c1	–	–	–	–	–	·	·	·
SMILES	dFosB act	DNA FID counter	MEKK3 PB1 HTS	MEKK2mut PB1 HTS	MEKK2wt PB1 HTS	MEKK2wt confirm	MEKK2mut confirm	MEKK3-MEK5 inh
CN(C)c1ccc(NC(=O)CN2CCC(O)(c3ccccc3)CC2)cc1	–	–	1.0[inhibitor]	–	·	–	–	69
Cc1cccc(OCC(=O)Nc2ccc3c(C)cc(=O)oc3c2)c1	–	–	–	–	–	·	·	·
COc1cccc(NC(=O)c2ccco2)c1	–	–	1.0[inhibitor]	–	1.0[inhibitor]	–	–	–
COc1cc(OC)c2c(c1)C(=O)OC2	–	–	131	–	–	–	–	–
COc1ccccc1CNC(=O)CN(c1cccc([N+](=O)[O-])c1)S(C)(=O)=O	–	–	1.0[inhibitor]	–	-2.0[inhibitor]	–	–	–
NC1=NC[C@@H](Cc2ccc(O)cc2)N1CCCCC1CCCCC1	–	·	–	–	134.0	–	–	–
CCc1ccccc1NC(=S)N=Nc1c(O)n(C)c2ccc(S(=O)(=O)N3CCOCC3)cc12	–	–	–	–	–	·	·	·
Cc1cccc(Nc2nnc(SCC(=O)Nc3ccccc3[N+](=O)[O-])s2)c1	–	–	–	–	–	·	·	·
COc1cccc(C(=O)NCc2ccc3[nH]c(C)cc3c2)c1	–	–	61[inhibitor]	–	-6.0	–	–	–
CCc1ccc(-c2cc(C)no2)cc1S(=O)(=O)N1CCOc2ccccc21	–	–	–	–	–	·	·	·
Cc1cccc(C(C(=O)NCc2ccc(F)cc2)N(C(=O)c2csnn2)C2CC2)c1 (stereo unspecified)	–	–	–	–	–	·	·	·
Cc1ccccc1C(=O)Nc1nc2c(C)csc2c(=O)s1	–	–	128.0	–	–	–	–	–
CC(C)CN1CCNC(=O)C1CC(=O)NCCc1ccc(C(F)(F)F)cc1 (stereo unspecified)	–	–	–	–	160	–	–	–
Cc1ccc2c(c1)N(C(=O)CCC(=O)NCCCN1CCC(Cc3ccccc3)CC1)CCO2	–	–	–	25	142	–	–	–
Cc1nnc(Sc2cc(C(=O)NC3CC3)c3ccccc3n2)s1	–	–	–	–	–	·	·	·
Cc1ccc2c(c1C)NC(C(=O)O)C1CC=CC21 (stereo unspecified)	–	·	–	36	39	–	–	–
O=C(Nc1ccc(Br)cc1)c1ccc2c(c1)OCO2	–	–	–	–	–	·	·	·
Cc1cs/c(=N\N=C2CCCCC2)n1Cc1ccco1	–	–	–	–	–	·	·	·
O=C(Nc1nccs1)c1ccc(-c2ccc(F)cc2)o1	–	–	–	–	–	·	·	·
O=C(Nc1nnc(-c2ccco2)o1)c1ccc(N2C(=O)CCC2=O)cc1	–	–	70[inhibitor]	–	–	–	–	–

Screens as filed in PubChem BioAssay.
